# Tested on: HEK293 WT BDD-FVIII-Gluc
# Assay: secreted FVIII-Gluc luciferase Z-score vs DMSO control; higher = more FVIII-Gluc secretion
# Details: 5 µM
# Procedure: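 Natural plant-compound library (480 compounds, ST catalogue IDs) screened on HEK293 cells stably expressing WT BDD-FVIII-Gaussia luciferase fusion at 5 µM. Secreted Gluc activity in the medium is given as a Z-score relative to DMSO controls.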
row,Compound,secreted FVIII-Gluc luciferase Z-score
1,O=C(O)C1OC(O)C(O)C(O)C1O (stereo unspecified),0.395
2,C=CC(C)(O)CCCC(C)CCCC(C)CCCC(C)C (stereo unspecified),0.179
3,O=C(/C=C/c1ccc(O)c(O)c1)O[C@@H]1CC(O)(C(=O)O)CC(O)C1O (stereo partly specified),0.588
4,COc1cc(-c2cc(=O)c3ccccc3o2)ccc1O,1.57
5,O=c1cc(-c2cccc(O)c2)oc2cc(O)ccc12,-0.00771
6,COc1ccc2c(=O)cc(-c3ccccc3)oc2c1O,0.609
7,CC(C)(S)[C@H](N)C(=O)O,0.41
8,COc1cc(/C=C/C(=O)CC(=O)/C=C/c2ccc(O)c(OC)c2)ccc1O,0.567
9,CC(C)CC(N)C(=O)O (stereo unspecified),0.117
10,NC(CC(=O)O)C(=O)O (stereo unspecified),0.487
11,O=C(/C=C/c1ccc(O)cc1)c1ccccc1O,0.315
12,COc1cc(C(=O)OC2CC(C)=CCC3(C)CCC(O)(C(C)C)C23)ccc1O (stereo unspecified),-0.405
13,O=c1cc[nH]c(=S)[nH]1,0.275
14,N=c1ccn2c(n1)OC1C2OC(CO)[C@H]1O (stereo partly specified),-1.3
15,N[C@@H](CSCC(=O)O)C(=O)O,0.103
16,CC1(C)C=Cc2c(c3ccccc3[nH]c2=O)O1,0.817
17,Cc1cc(O)c2c(c1)C(=O)c1cccc(O)c1C2=O,0.974
18,C[C@H]1[C@H]2CC[C@H]3[C@@H]4CC=C5C[C@@H](N(C)C)CC[C@]5(C)[C@H]4CC[C@]23CN1C,0.23
19,CC(=O)c1c(O)c(C)c(O)c2c1OC1=CC(=O)C(C(C)=O)C(=O)[C@@]12C (stereo partly specified),-5.07
20,O=c1cc(-c2ccccc2O)oc2c(O)c(O)ccc12,0.356
21,COC(=O)CC[C@@H](C)[C@H]1CC[C@H]2[C@@H]3CC[C@@H]4C[C@H](O)CC[C@]4(C)[C@H]3C[C@H](O)[C@]12C,0.392

# Source: the supplement of paper PMC12024529
